Only some compounds are listed: those with a hit (about 6.1% of all), similar ones and a draw of the others.
D1 PAM = Potentiators of Human D1 Dopamine Receptor: qHTS | D(1A) dopamine receptor (Homo sapiens), P21728 | HEK293 TREx D1 cells, calcium flux, dopamine EC20 potentiation | potentiation, % at 10 µM | actives 0.036% (n = 360,000) | AID 504651, 2011; in the data active means potentiation above about 30%
D1 ag = Allosteric Agonists of the Human D1 Dopamine Receptor: qHTS | D(1A) dopamine receptor (Homo sapiens), P21728 | HEK293 T-REx D1 cells, calcium flux, agonist mode | activation, % at 2 µM | actives 1% (n = 360,000) | AID 504660, 2011; in the data active means activation above about 30%
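Inducible HEK293 T-REx D1 cells, force-coupled to calcium signalling, were plated at 4000 cells/well with tetracycline and held overnight at 30 C. After no-wash calcium dye loading, compound-evoked calcium rise over 180 s flagged agonists.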
DRD3 agonist = qHTS of D3 Dopamine Receptor Agonist: qHTS | max activation, % | actives 0.58% (n = 410,000) | D(3) dopamine receptor (Homo sapiens), P35462 | D3R DiscoveRx beta-arrestin cells, luminescence, 90 min; in the data active means max activation above about 30%
Target sequence (P35462 whole entry, looked up): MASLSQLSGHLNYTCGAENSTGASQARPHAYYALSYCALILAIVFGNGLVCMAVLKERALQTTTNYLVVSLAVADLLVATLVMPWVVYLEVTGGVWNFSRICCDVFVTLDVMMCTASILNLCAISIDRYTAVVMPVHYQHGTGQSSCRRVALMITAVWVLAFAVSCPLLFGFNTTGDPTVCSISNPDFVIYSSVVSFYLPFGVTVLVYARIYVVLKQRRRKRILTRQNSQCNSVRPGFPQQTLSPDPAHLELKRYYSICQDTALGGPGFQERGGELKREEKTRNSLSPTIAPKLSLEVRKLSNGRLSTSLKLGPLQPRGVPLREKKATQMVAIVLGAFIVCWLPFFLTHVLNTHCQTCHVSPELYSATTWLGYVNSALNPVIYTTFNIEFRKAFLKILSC
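Cells at 1500/well, incubated overnight, then treated with pinned compounds (dopamine as control) for 90 min at 37 degrees C. DiscoveRx reagent added for 30 - 60 minutes at room temperature; luminescence read.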
D3 antag = qHTS of D3 Dopamine Receptor Antagonist: qHTS; D3R cells, DiscoveRx beta-arrestin luminescence, antagonist mode; active compounds read low; max response, negative = inhibition, %; actives 2.5% (n = 360,000); in the data active means max response below about -50%; inconclusive means no clear call, values can overlap the other calls
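Cells expressing the human receptor were seeded at 1500 cells/well, incubated overnight at 37 degrees C in 5% CO2, then exposed to library compounds with dopamine controls for 90 minutes at 37 degrees C before luminescent detection.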
D1 antagonist = Antagonist of Human D 1 Dopamine Receptor: qHTS; AID 504652, 2011; activity change, negative = inhibition, % at 10 µM; D(1A) dopamine receptor (Homo sapiens), P21728; HEK293 TREx D1 cells, calcium flux, dopamine EC80; active compounds read low; actives 3.2% (n = 360,000); in the data active means activity change below about -30%
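After overnight tetracycline induction at 30 C, force-coupled D1 HEK293 cells took up a no-wash calcium dye at room temperature. Compounds were added and monitored 180 s, and the response to EC80 dopamine was then recorded.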
Each line names hits and unclear results; the compound was inactive in the other large screens; ! = not confirmed by another sample.

CCOc1cc(N2CCOCC2)c(OCC)cc1NC(=O)c1c(C)noc1C	none
COc1cccc(CNC(=O)c2ccc3c(c2)nc2n3CCOC2)c1OC	none (no result: D3 antag)
CC(CN1CCCCC1)OC(=O)/C=C/c1ccccc1 (centres undefined)	D3 antag -61.2
Cc1cc(C(=O)NC2CCCC(C)C2C)c2ccccc2n1 (centres undefined)	D1 antagonist -30.7
Cc1ccccc1CC(=O)Nc1ccon1	none
COc1ccc(N2CCN(CC(O)COc3ccc4c(c3)CCC4)CC2)cc1 (centres undefined)	D3 antag -79
COc1cccc(C(=O)Nc2c3c(nn2-c2ccc(Cl)cc2)CS(=O)(=O)C3)c1	D1 antagonist -32.8 (no result: D3 antag)
O=C(Oc1ccc(C(=S)N2CCOCC2)cc1)c1ccc([N+](=O)[O-])cc1[N+](=O)[O-]	none
COc1ccc(NC(=O)CCS(=O)(=O)c2ccc(OC)cc2)cc1	D1 antagonist -42
CN1CCN(S(=O)(=O)c2ccc(F)cc2)CC1	D3 antag inconclusive (no result: D1 PAM, D1 ag, D1 antagonist)
NC(=O)c1ccc(Cc2ncc(C(F)(F)F)cc2Cl)s1	none
CCOC(=O)C1=C(O)C(=O)N(c2ccc(S(N)(=O)=O)cc2)C1c1ccc(Br)cc1 (centres undefined)	none
O=C(O)c1ccc(NC(=S)N2CCCCC2)cc1	D1 antagonist -73.0
COc1cc(C(C)=O)ccc1OCC(O)CN1CCN(c2ccc(C)c(C)c2)CC1 (centres undefined)	D3 antag -52.2
Cc1nn2cc(-c3ccccc3)nc2[nH]c1=O	none
Cc1ccc(NC(=S)NC2CC3CCCC(C2)N3Cc2ccco2)cc1 (centres undefined)	D1 ag 41, D1 antagonist -65
CSc1ccc2c(c1)C(N1CCN(C)CC1)Cc1ccccc1S2 (centres undefined)	D3 antag -84, D1 antagonist -87
CCCCCCCCNS(=O)(=O)CCNCc1ccco1	DRD3 agonist 37 (no result: D1 PAM, D1 ag, D1 antagonist)
COc1cccc(C2=CC(c3ccc(OC)c(OC)c3OC)n3ncnc3N2)c1 (centres undefined)	none (no result: D3 antag)
COc1ccc(N(C)C(=O)CN(C)S(=O)(=O)c2ccc3c(c2)c(=O)n(C)c(=O)n3C)c(OC)c1	none
CCC(C)NCCOc1ccc(C)cc1[N+](=O)[O-] (centres undefined)	D3 antag -60
CCc1ccccc1Nc1cc(C(=O)NCCCN(C)C2CCCCC2)c2ccccc2n1	D1 ag 34.5 (no result: D3 antag)
Cn1ccc2cc(S(=O)(=O)N3CCN(C(=O)Nc4ccccc4F)CC3)ccc21	none (no result: D3 antag)
CCNC(=O)C1CCCN(c2nn3cc(-c4ccc(C)cc4)nc3s2)C1 (centres undefined)	none (no result: D3 antag)
Cc1ccc(S(=O)(=O)N2CCOCC2)cc1C(=O)Nc1ccc(C(N)=O)cc1	D1 antagonist -31.7
COc1cc(/C=C2/SC(=Nc3ccc(O)cc3)NC2=O)cc(OC)c1O	D1 ag 47.2
CCN1C(=O)[C@H]2[C@@H](c3ccc(-c4ccc(C(C)=O)cc4)cc3)N[C@@](Cc3ccccc3)(C(=O)OC)[C@H]2C1=O	none
COc1cc(/C=C2\SC(=S)N(C(Cc3ccccc3)C(=O)O)C2=O)ccc1O (centres undefined)	D1 ag 47
Cn1c(SCC(=O)Nc2ccccc2)nnc1C(F)(F)F	none
Cc1cc(OCc2cc(C(=O)N(C)CCCN3CCOCC3)no2)cc(C)c1Cl	D1 ag 35
Cc1ccc(CN2CCC(CNc3ncnc4onc(-c5ccc(Cl)cc5)c34)CC2)cc1	none (no result: D3 antag)
CCOC(=O)c1c(C)c(C)n2c1NC(=O)C2	none (no result: D1 PAM, D1 ag, D1 antagonist)
Cc1cc(C(=O)N2CCCC(C(=O)c3ccc(Cl)cc3C)C2)no1 (centres undefined)	D1 antagonist -35
O=Cc1c[nH]c2ccccc12	D1 antagonist -54.9 (no result: DRD3 agonist, D3 antag)
COc1ccc2oc(C(=O)OCC(=O)N3CCN(S(=O)(=O)c4ccc(C)cc4)CC3)c(C)c2c1	none
COc1ccc(C(NC(=O)c2ccc(F)cc2)c2ccccc2)cc1 (centres undefined)	none
O=C(O)CN1C(=O)/C(=C\c2cn(CC(=O)N3CCOCC3)c3ccccc23)SC1=S	D1 ag 32
Oc1cccc(C(=S)N2CCC(Cc3ccccc3)CC2)c1	none
O=S(=O)(Nc1ccc(Br)cc1)c1cccc(NC(=S)NCCN2CCOCC2)c1	D1 ag 52
CCC1CCCCN1S(=O)(=O)c1ccc(C(=O)Nc2nnc(C3CC3)o2)cc1 (centres undefined)	none
Cc1ccccc1NC(=O)CSc1nc(-c2ccc(F)cc2)nc2c1Cc1ccccc1O2	none (no result: D3 antag)
CC(C)(C)OC(=O)NCc1ccc(NC(=O)c2nc[nH]c2C(=O)NCCNC(=O)c2[nH]cnc2C(=O)Nc2ccc(CNC(=O)OC(C)(C)C)cc2)cc1	DRD3 agonist 42 (no result: D1 PAM, D1 ag, D1 antagonist)
COc1ccc(NC(=O)CCCc2nnc3n(C)c(=O)c4sccc4n23)cc1	D1 antagonist -31
Cc1ccc(C)c(N2CCN(C(=O)NCc3noc4ccccc34)CC2)c1	D1 antagonist -42 (no result: D3 antag)
CCOC(=O)C1=C(CN2CCC(C)CC2)NC(=O)NC1c1ccc(Cl)cc1 (centres undefined)	D3 antag -86
Oc1c(Cl)cc(Cl)cc1/C=N/c1nc(-c2ccc(Cl)cc2)cs1	D3 antag -82
CCOC(=O)CSc1nc(-c2ccc(Cl)cc2)cc(C(F)(F)F)c1C#N	none (no result: D3 antag)
O=C(N/N=C/c1c(O)ccc2ccccc12)c1cccc(C(F)(F)F)c1	D1 ag 162.0, D1 antagonist -31.4
Cc1cccc(NC(=O)c2cccc(NC(=O)Cc3cccs3)c2)c1	D1 antagonist -48
c1cncc(CSc2ccc(-c3ccc4c(c3)OCO4)nn2)c1	D1 antagonist -39.1
CCN(c1cccc(C)c1)S(=O)(=O)c1nnc(NC(=O)C2CCCCC2)s1	none (no result: D3 antag)
COc1ccc(C2C(C#N)=C(C)NC3=C2C(=O)c2ccccc23)cc1 (centres undefined)	none
COc1ccc(-c2nc3c(c(SCC(=O)N4CCCCC4)n2)Cc2c(CO)cnc(C)c2O3)cc1	none (no result: D3 antag)
Cc1ccc2c(c1)[C@@H]1CN(C)CC[C@@H]1N2S(=O)(=O)c1ccc(F)cc1	D3 antag -63
C=CCNC(=O)c1ccc(C2SCC(=O)N2Cc2ccccc2)cc1 (centres undefined)	none
CCc1cccc(CC)c1NC(=O)CN1CCN(S(=O)(=O)c2ccccc2)CC1	none
CN(C)C(CNC(=O)c1ccc(C(=O)c2ccccc2)cc1)c1ccccc1 (centres undefined)	D3 antag -57
CC(C)C1COC(c2cccn2Cc2ccccc2Cl)=N1 (centres undefined)	D1 antagonist -38
O=C(NCc1ccc(Cl)cc1)c1cccc(S(=O)(=O)N2CCCC2)c1	D1 antagonist -40
CN(C)c1ccc(/C=C(\C#N)C(=O)NCc2ccco2)cc1	D1 ag 35 (no result: DRD3 agonist, D3 antag)

Screens from PubChem BioAssay.
